Consider 7 molecules from ChEMBL document CHEMBL1961873, “Compounds: GSK PKIS; Assays: Nanosyn kinase panel” (2012).

A word on the inhibition: it is the drop in the measured response relative to a control, in per cent.

Assay [1] deals with MAP/microtubule affinity-regulating kinase 3 (Homo sapiens) (UniProt P27448). The following applies: at 1 µM.
For assay [2], the target named is T1, MAP/microtubule affinity-regulating kinase 4 (Homo sapiens) (UniProt Q96L34).
T1 sequence (whole entry): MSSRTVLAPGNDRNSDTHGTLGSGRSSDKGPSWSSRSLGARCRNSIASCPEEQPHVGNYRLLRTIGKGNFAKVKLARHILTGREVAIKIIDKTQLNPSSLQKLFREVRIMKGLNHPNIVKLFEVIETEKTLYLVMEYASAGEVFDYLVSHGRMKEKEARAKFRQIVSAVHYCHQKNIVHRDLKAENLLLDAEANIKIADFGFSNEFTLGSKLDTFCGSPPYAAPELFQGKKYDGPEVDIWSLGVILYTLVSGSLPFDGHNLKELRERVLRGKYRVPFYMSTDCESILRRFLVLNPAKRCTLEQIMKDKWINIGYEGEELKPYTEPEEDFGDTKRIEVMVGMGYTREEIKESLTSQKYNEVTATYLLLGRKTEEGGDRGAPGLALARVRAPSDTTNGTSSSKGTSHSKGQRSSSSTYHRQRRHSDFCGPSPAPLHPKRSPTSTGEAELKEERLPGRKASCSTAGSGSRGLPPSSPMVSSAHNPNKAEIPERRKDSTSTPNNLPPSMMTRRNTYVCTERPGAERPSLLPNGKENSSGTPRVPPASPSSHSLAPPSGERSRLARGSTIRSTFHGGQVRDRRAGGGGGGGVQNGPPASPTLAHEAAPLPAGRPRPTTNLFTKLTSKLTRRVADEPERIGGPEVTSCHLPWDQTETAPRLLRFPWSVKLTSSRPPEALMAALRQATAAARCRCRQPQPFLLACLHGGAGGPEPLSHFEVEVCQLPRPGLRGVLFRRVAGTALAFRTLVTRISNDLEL
To be noted: at 0.1 µM.

The target of assay [3] is T1, MAP/microtubule affinity-regulating kinase 4 (Homo sapiens). The following applies: at 1 µM.
Assay [4] addresses Maternal embryonic leucine zipper kinase (Homo sapiens) (UniProt Q14680). To be noted: at 0.1 µM.
For assay [5] the target is unchanged. To be noted: at 1 µM.
In assay [6] the target is MAP kinase-interacting serine/threonine-protein kinase 1 (Homo sapiens) (UniProt Q9BUB5). The following applies: at 0.1 µM.
Assay [7] has the same target. The following applies: at 1 µM.
The target in assay [8] is MAP kinase-interacting serine/threonine-protein kinase 2 (Homo sapiens) (UniProt Q9HBH9). To be noted: at 0.1 µM.
The target is the same in assay [9]. To be noted: at 1 µM.
The target in assay [10] is Serine/threonine-protein kinase MARK2 (Homo sapiens) (UniProt Q7KZI7). To be noted: at 0.1 µM.
For assay [11] the target is unchanged. The following applies: at 1 µM.
The target of assay [12] is PAS domain-containing serine/threonine-protein kinase (Homo sapiens) (UniProt Q96RG2). The following applies: at 0.1 µM.
Assay [13] shares this target. The following applies: at 1 µM.
The target of assay [14] is Phosphorylase b kinase gamma catalytic chain, skeletal muscle/heart isoform (Homo sapiens) (UniProt Q16816). The following applies: at 0.1 µM.
Assay [15] has the same target. To be noted: at 1 µM.
For assay [16], the target named is T2, Phosphorylase b kinase gamma catalytic chain, liver/testis isoform (Homo sapiens) (UniProt P15735).
T2 sequence (whole entry): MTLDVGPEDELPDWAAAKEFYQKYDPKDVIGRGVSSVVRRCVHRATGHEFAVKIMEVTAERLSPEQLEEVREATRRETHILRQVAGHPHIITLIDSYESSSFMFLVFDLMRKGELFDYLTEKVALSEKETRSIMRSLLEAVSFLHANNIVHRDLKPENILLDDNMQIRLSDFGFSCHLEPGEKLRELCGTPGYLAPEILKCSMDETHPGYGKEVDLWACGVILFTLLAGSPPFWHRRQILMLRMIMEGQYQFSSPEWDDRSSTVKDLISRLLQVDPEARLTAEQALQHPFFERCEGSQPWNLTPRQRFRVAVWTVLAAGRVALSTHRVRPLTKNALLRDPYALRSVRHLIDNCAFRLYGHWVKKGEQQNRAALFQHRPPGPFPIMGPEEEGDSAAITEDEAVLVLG
The following applies: at 0.1 µM.

Assay [17] addresses T2, Phosphorylase b kinase gamma catalytic chain, liver/testis isoform (Homo sapiens). To be noted: at 1 µM.
Assay [18] concerns the target Serine/threonine-protein kinase pim-1 (Homo sapiens) (UniProt P11309). To be noted: at 0.1 µM.
For assay [19] the target is unchanged. The following applies: at 1 µM.
The target in assay [20] is Serine/threonine-protein kinase pim-2 (Homo sapiens) (UniProt Q9P1W9). The following applies: at 0.1 µM.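 Note: reported value is the mean percent inhibition of PIM2, measured in the GSK PKIS kinase inhibitor set screen.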

Each structure is given as a SMILES string.

Sequence of MAP kinase-interacting serine/threonine-protein kinase 2 (Homo sapiens) (Q9HBH9 whole entry, looked up): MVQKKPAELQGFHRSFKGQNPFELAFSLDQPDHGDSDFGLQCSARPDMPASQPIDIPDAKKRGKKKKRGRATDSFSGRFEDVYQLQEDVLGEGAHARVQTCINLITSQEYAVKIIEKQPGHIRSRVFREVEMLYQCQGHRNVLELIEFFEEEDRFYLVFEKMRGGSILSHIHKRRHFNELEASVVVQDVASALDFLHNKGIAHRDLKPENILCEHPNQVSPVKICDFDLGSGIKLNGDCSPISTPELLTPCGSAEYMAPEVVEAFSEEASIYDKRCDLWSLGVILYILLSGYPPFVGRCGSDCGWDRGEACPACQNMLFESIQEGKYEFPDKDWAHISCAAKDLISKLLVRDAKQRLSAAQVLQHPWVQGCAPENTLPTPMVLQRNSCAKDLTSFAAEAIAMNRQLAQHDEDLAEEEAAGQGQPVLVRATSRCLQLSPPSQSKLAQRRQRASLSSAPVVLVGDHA
Sequence of Maternal embryonic leucine zipper kinase (Homo sapiens) (Q14680 whole entry, looked up): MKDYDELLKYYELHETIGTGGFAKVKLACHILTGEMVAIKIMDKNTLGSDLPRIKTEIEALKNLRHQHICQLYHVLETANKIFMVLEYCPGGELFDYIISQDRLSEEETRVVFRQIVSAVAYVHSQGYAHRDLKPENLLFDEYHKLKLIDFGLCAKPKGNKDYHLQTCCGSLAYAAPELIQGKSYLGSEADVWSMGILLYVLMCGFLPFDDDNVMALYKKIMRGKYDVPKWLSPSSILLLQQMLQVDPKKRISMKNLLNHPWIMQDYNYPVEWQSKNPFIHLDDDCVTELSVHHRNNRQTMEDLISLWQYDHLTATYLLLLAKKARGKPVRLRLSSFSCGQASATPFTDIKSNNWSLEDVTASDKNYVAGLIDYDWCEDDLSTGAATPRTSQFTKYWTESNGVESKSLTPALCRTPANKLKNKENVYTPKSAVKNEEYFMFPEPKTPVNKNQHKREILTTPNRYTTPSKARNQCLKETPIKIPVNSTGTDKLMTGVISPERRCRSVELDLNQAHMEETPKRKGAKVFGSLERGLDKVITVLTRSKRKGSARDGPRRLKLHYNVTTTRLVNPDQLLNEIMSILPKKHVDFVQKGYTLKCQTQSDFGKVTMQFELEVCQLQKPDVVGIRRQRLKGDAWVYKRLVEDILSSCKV
Sequence of Phosphorylase b kinase gamma catalytic chain, skeletal muscle/heart isoform (Homo sapiens) (Q16816 whole entry, looked up, canonical isoform): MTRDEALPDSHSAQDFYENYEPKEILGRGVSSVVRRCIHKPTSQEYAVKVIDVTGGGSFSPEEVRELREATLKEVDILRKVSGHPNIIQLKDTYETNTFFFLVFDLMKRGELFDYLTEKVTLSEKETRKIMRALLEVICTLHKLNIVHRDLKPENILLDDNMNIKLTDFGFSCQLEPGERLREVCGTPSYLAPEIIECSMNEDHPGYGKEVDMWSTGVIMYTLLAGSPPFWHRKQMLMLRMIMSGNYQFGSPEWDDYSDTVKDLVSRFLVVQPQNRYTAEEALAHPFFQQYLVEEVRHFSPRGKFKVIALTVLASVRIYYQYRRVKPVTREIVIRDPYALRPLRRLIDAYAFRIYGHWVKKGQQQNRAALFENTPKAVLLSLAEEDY
Sequence of Serine/threonine-protein kinase MARK2 (Homo sapiens) (Q7KZI7 whole entry): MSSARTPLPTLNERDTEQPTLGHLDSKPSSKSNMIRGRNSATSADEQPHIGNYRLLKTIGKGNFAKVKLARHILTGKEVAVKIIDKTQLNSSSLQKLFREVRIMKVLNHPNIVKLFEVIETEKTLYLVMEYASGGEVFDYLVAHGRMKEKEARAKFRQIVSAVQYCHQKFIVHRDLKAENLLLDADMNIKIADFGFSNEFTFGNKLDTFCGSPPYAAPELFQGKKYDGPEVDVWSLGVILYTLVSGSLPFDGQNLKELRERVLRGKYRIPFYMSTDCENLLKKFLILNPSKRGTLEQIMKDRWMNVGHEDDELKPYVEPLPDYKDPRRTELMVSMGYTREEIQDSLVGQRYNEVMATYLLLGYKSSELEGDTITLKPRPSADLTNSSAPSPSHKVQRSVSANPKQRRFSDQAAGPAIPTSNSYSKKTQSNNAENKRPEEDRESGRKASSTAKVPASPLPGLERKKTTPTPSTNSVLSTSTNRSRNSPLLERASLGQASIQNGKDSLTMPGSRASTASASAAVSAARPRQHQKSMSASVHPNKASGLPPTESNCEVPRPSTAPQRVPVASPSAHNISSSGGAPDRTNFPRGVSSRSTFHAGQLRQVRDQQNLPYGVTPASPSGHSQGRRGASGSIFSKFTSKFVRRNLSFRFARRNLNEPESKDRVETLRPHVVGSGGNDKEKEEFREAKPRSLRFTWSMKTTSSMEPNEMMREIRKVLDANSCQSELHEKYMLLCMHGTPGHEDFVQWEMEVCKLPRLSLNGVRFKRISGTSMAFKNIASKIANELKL
Sequence of Serine/threonine-protein kinase pim-1 (Homo sapiens) (P11309 whole entry, looked up): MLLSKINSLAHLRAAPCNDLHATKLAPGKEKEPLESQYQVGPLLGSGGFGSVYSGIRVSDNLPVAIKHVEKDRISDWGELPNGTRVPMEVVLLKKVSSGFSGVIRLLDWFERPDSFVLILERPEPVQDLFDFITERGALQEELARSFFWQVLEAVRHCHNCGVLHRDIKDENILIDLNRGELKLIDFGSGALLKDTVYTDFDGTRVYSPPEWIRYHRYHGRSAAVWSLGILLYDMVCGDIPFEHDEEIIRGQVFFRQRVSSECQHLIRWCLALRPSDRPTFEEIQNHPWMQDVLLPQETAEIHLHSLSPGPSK
Sequence of MAP kinase-interacting serine/threonine-protein kinase 1 (Homo sapiens) (Q9BUB5 whole entry, looked up): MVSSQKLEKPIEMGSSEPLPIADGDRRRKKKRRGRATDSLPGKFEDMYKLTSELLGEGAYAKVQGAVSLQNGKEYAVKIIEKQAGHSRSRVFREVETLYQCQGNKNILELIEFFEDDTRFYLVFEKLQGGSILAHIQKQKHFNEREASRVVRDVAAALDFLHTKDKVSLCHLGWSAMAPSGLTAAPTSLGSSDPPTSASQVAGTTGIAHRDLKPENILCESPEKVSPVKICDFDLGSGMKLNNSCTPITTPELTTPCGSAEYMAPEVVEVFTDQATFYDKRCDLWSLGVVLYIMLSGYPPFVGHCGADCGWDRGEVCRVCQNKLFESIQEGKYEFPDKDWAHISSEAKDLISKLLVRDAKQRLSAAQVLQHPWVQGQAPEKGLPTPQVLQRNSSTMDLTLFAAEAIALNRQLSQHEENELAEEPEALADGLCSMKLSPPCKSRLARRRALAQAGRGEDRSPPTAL
Sequence of PAS domain-containing serine/threonine-protein kinase (Homo sapiens) (Q96RG2 whole entry, the tested form may be a part): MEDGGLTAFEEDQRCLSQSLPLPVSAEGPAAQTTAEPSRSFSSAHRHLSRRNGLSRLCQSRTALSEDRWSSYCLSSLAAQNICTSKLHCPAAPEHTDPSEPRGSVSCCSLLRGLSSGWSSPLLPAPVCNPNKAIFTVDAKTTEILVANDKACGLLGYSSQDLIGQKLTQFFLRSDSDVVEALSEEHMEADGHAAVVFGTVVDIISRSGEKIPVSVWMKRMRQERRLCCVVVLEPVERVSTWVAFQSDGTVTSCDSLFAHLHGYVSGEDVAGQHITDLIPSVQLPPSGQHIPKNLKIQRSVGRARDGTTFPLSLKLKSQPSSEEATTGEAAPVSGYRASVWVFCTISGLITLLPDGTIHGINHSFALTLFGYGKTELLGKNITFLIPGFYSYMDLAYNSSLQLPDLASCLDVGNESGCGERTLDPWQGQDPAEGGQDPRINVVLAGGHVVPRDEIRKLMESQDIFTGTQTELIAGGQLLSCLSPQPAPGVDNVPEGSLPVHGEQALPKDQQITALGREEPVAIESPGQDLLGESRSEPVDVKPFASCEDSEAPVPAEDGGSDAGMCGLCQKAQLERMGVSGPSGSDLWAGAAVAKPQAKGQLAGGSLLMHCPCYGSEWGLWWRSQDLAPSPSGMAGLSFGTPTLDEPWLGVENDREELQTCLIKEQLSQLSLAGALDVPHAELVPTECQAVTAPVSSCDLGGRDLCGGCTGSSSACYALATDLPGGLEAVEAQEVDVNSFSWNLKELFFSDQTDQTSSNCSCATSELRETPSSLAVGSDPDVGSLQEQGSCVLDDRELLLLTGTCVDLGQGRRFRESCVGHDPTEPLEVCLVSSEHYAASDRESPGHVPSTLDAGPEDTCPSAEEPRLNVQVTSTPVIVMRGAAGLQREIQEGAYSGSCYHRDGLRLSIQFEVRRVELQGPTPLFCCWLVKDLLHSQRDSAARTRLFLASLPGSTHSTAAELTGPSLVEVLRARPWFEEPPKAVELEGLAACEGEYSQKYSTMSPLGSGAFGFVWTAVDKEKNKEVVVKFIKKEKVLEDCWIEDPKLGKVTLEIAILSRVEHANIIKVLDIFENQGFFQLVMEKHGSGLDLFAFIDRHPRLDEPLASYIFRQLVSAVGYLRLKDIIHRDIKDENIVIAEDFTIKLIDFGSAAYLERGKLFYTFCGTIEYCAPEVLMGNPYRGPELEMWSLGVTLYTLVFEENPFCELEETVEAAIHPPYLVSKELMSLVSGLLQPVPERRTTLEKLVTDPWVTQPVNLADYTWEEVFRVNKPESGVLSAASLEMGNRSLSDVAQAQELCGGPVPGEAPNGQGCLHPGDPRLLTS
Sequence of Serine/threonine-protein kinase pim-2 (Homo sapiens) (Q9P1W9 whole entry, looked up): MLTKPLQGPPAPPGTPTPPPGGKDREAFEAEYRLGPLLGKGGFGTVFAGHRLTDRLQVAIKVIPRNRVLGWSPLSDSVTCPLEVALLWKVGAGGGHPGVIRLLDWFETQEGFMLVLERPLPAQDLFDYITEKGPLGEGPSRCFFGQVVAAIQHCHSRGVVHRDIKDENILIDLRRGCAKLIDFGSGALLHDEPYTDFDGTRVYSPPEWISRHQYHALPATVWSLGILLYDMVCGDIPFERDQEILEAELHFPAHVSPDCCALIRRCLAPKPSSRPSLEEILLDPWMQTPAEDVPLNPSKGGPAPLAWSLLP

With `COc1ccc(-c2cc3c(N)ncnc3o2)cc1`, the inhibition in assay [1] is 4.01%; in assay [2], 0.16%; in assay [3], 1.62%; in assay [4], -3.33%; in [5], -1.79%; in [6] it was 0.35%. Besides, the inhibition is 2% in [7]; 0.74% in assay [8]; 4.21% in assay [9]; -0.22% in [10]; 3.33% in assay [11]; 1.26% in assay [12]. For the same molecule, the inhibition in assay [13] is 0.48%; in assay [14], 0.47%; in [15], 2.53%; in assay [16] it was -1.54%; in [17], -2.23%; in assay [18], -1.06%. The inhibition in assay [19] was 2.3%; in assay [20], 0.27%.
For `Cc1ccc2c(-c3ccnc(Nc4ccccc4)n3)c(-c3ccc(F)cc3)nn2n1`, the inhibition in [1] came out at 0.65%; in assay [2], 1.31%; in assay [3], 1.67%; in assay [4] it was 1.41%; in [5] it was 5.51%; in assay [6] it was 0.98%. The inhibition in assay [7] is 1.88%; in assay [8] it was 0.04%; in assay [9] it was 0.75%; in [10], 0.87%; in [11], 1.15%; in assay [12] it was 0.46%. Also, the inhibition in [13] was -1.64%; in assay [14], 1.5%; in assay [15], 4.45%; in assay [16], 4.39%; in [17], 1.91%; in assay [18], -0.18%. Further, the inhibition in assay [19] is -0.05%; in assay [20] it was -0.3%.
Take `N#Cc1c(NC(=O)c2ccc(F)cc2)sc2c1CCCC2`: the inhibition in [1] turned out to be 1.66%; in assay [2], 0.11%; in [3], 1.29%; in assay [4], 0.18%; in [5], 5.26%; in [6], 0.47%. The inhibition in [7] is 1.91%; in assay [8] it was 0.57%; in [9], 1.1%; in assay [10], 0.6%; in assay [11], 0%; in [12], -0.36%. In addition, the inhibition in [13] was 0.96%; in assay [14] it was 1.21%; in assay [15] it was 2.76%; in assay [16] it was 1%; in [17] it was 1.36%; in [18], -1.04%. For the same molecule, the inhibition was -0.95% in [19] and -0.39% in assay [20].
Turning to `CS(=O)(=O)CCNCc1ccc(-c2ccc3ncnc(Nc4ccc(OCc5ccccc5)c(C(F)(F)F)c4)c3c2)o1`, the inhibition amounted to 4.16% in [1]; 2.86% in assay [2]; 3.74% in assay [3]; 2.98% in assay [4]; 2.19% in [5]; 2.1% in assay [6]. Also, the inhibition was 3.92% in [7]; -0.02% in [8]; 4.64% in [9]; 0.21% in assay [10]; 1.46% in [11]; 0% in assay [12]. The inhibition in assay [13] was 0.88%; in assay [14], 7.15%; in [15], 6.03%; in [16] it was 5.4%; in [17], 5.06%; in [18], -0.57%. For the same molecule, the figures for the inhibition in [19] and in assay [20] were 1.31% and 0.54%, respectively.
Turning to `c1ccc(-c2nc3n(c2-c2ccc4c(c2)OCO4)CCC3)nc1`, the inhibition in [1] came out at 4.15%; in assay [2], 1.03%; in [3], 2.7%; in [4], 2.58%; in [5], 4.77%; in [6] it was 1.71%. The inhibition in assay [7] is 3.75%; in assay [8] it was 0.98%; in assay [9], -0.19%; in assay [10], 2.71%; in [11], 1.22%; in assay [12], -5.85%. Moreover, the inhibition in assay [13] was -0.24%; in assay [14], 3.66%; in [15], 2.79%; in [16] it was 1.19%; in assay [17] it was 0.01%; in [18], 0.37%. Further, the inhibition in assay [19] was 0.72%; in assay [20], -0.34%.
Take `Nc1ncc(-c2cccc(S(N)(=O)=O)c2)c2scc(-c3ccc(F)c(Cl)c3)c12`: the inhibition was 5.19% in [1]; 3.07% in assay [2]; 5.58% in [3]; 5.13% in assay [4]; 2.9% in [5]; 3.42% in assay [6]. Besides, the inhibition in assay [7] came out at 4.48%; in assay [8], 1.7%; in assay [9] it was 6.22%; in assay [10] it was 0.24%; in assay [11], 2.5%; in assay [12], 0.62%. For the same molecule, the inhibition in assay [13] is 1.05%; in assay [14], 4.52%; in assay [15], 5.24%; in [16] it was 6.23%; in assay [17], 6.66%; in assay [18], 0.81%. The inhibition stood at 0.67% in assay [19] and 0.52% in assay [20].
Turning to `CN1CCC(n2cnc(-c3ccc(F)cc3)c2-c2ccnc(N)n2)CC1`, the inhibition in assay [1] is 6.18%; in assay [2] it was 0.14%; in [3], 0.48%; in assay [4], 2.15%; in [5] it was 12.9%; in [6] it was 8.32%. Further, the inhibition in [7] is 41.2%; in assay [8] it was 3.66%; in [9], 16.9%; in assay [10] it was -1.15%; in assay [11], -0.63%; in [12], -0.52%. Besides, the inhibition was 1.84% in [13]; 1.61% in [14]; 5.65% in assay [15]; 2.82% in assay [16]; 2.94% in assay [17]; 2.59% in assay [18]. For the same molecule, the inhibition in assay [19] was 19.3%; in assay [20] it was 0.18%.
